# Screens as filed in PubChem.
# FMDV antiviral – antivirals against foot and mouth disease virus; FMDV antiviral cell-based qHTS; 410,000 tested, 1.2% active; Potency, µM (highest dose often 57.9 µM), for inactives: at the highest dose activity change, negative = inhibition, most hits filed as inhibitors; calls by dose curve; tested in HEK293T cells; note: read-out not given here; potency is the fitted concentration of half-maximal effect; nearly all actives have a fitted effect of over 45% in size
# Vaccinia mCherry – vaccinia inhibition (mCherry reporter). Vaccinia virus mCherry reporter infection, fluorescence. AID 720579. 310,000 tested, 0.63% active. Potency, µM (titrated, usually from 36.5 µM), for inactives: at the highest dose activity change, negative = inhibition, hits mostly inhibitors; calls by dose curve; tested in A549 cells; note: potency is the fitted concentration of half-maximal effect; nearly all actives have a fitted effect of over 35% in size
# HCMV antiviral – inhibitors of human cytomegalovirus. HFF cells, HCMV-luciferase reporter, 72 h; active compounds read low. activity change, negative = inhibition, % at 57.5 µM. 410,000 tested, 4.5% active; in the data active = activity change below about -60%; inconclusive = no clear call, values can overlap the other calls; inactive = above about -39%
#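 HFF cells seeded 16 h at 37C, treated with compounds, infected with luciferase-reporter HCMV at MOI 1 PFU/cell; luciferase read at 72 h post infection, normalized to buffer-only and Salinomycin controls.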
# LASV entry inh – inhibitors of Lassa virus binding or cell entry. Lassa virus pseudotype entry inhibition, cell reporter. Potency, µM (series often up to 37.9 µM), without a hit: at the highest dose activity change, negative = inhibition, hits mostly inhibitors. 300,000 tested, 1.2% active; calls by dose curve; tested in HEK293 cells; note: potency is the fitted concentration of half-maximal effect; nearly all actives have a fitted effect of over 50% in size
# Vaccinia Venus – vaccinia inhibition (Venus reporter); Potency, µM (doses to about 36.5 µM), inactives show at the top dose activity change, negative = inhibition, hits mostly inhibitors; Vaccinia virus Venus reporter expression, fluorescence; 330,000 tested, 0.46% active; calls by dose curve; tested in A549 cells; note: potency is the fitted concentration of half-maximal effect; nearly all actives have a fitted effect of over 30% in size
# Marburg entry inh – blocks Marburg virus binding to or entry into cells; Marburg virus pseudotyped entry inhibition, cell reporter; Potency, µM (doses to about 37.8 µM), without a hit: at the top dose activity change, negative = inhibition, actives largely listed as inhibitors; 300,000 tested, 1.8% active; calls by dose curve; tested in HEK293 cells; note: potency is the fitted concentration of half-maximal effect
# Active calls of the source: *; i = inactive; ? = inconclusive; · = not tested or not shown; + = active, no number; [ ] = remark or other dose. This is a sample that favours compounds with a hit; in the whole collection about 6.5% have one here. % is set by controls: 0 for no effect and ±100 for the full control effect.
SMILES,FMDV antiviral,Vaccinia mCherry,HCMV antiviral,LASV entry inh,Vaccinia Venus,Marburg entry inh
O=C(Cn1cnc2ccccc21)Nc1ccc(SC(F)F)cc1,?,-7%,-10,-16%[46.1 µM],-23%,3.2µM*
O=C(Nc1ccc2nc(-c3ccccc3)[nH]c2c1)c1cccs1,·,-12%,-79*,-16%,-14%,-4%
COc1cc(C2C3=C(CC(C)(C)CC3=O)NC3=C2C(=O)c2ccccc23)ccc1O (configuration not stated),-10%,?,-26,-4%,?,-4%[46.1 µM]
O=C(NCc1ccco1)c1ccc2c(c1)C(=O)c1ccccc1-2,68%,·,18,23µM*,·,?
COc1ccc(CN2CCOc3ccc(C(O)c4cccnc4)cc3C2)c(OC)c1OC (configuration not stated),-7%,-2%,·,·,8%,·
CC(C)OC(=O)[C@H](C)NC(=O)N1CCc2nc(-c3ccccc3)c3c(c2C1)CO[C@@H](C)C3,·,·,·,·,·,-2%[14.2 µM]
O=C(NC1CCN(Cc2ccccc2)CC1)c1ccccc1Cl,5%,·,-16,·,·,·
C[C@@H]1O[C@H](O[C@H]2C[C@@H](O)[C@]3(CO)[C@H]4[C@H](O)C[C@]5(C)[C@@H](C6=CC(=O)OC6)CC[C@@]5(O)[C@H]4CC[C@]3(O)C2)[C@@H](O)[C@H](O)[C@H]1O,·,·,·,·,·,0.065µM*
CCN(CC)CCCOc1cc2nc(N3CCCN(C)CC3)nc(NC3CCN(C)CC3)c2cc1OC,·,7.1µM*,·,·,10µM*,·
C=CCOc1ccc(/C=C2\SC(N)=NC2=O)cc1OC,0%,·,116,·,·,·
Clc1ccc2c(c1)-c1ccccc1C1=NCCN12,?,?,-96*,·,?,·
CC(=O)c1ccc(N/N=C(/C(N)=O)C2=NC(C)(C)Cc3ccccc32)cc1,0%,?,?,2.9µM*,?,3.3µM*
O=S(=O)(c1ccc(Cl)c(NC(=S)N/N=C/c2ccc(O)cc2)c1)N1CCOCC1,?,?,-83*,12µM*,?,?
N#C/C(=N\Nc1ccc(Cl)cc1)C(=O)c1ccsc1,1%,?,-64*,?,?,?
COc1ccc2c(c1)-c1nc(-n3ncc(C(=O)NC[C@@H]4CCCN5CCCC[C@H]45)c3C)ncc1CC2,-9%,13µM*,·,·,?,·
C=CCn1c(O)c(C(CC)=NCc2ccc3c(c2)OCO3)c(=O)[nH]c1=O,-4%,-14%,22,?,-22%,14%[14.2 µM]
CCc1ccc(C(=O)C(C)OC(=O)C2COc3ccccc3O2)cc1 (configuration not stated),-7%,-15%,-98*,11%,-12%,11%
CN(Cc1ccco1)C(=O)c1cccc(S(=O)(=O)N2CCN(Cc3ccccc3)CC2)c1,-23%,i,-12,·,-5%,·
CCOc1ccccc1N(CC(=O)Nc1cc(OC)ccc1OC)S(C)(=O)=O,-9%,·,41,-27%,·,-24%
CCOC(=O)c1c(CN2CCOCC2)n(-c2ccccc2)c2cc(Br)c(OC)cc12,-27%,·,18,9.2µM*,·,?
CC(=O)OCCCNc1cc(SCc2ccco2)c2nonc2c1[N+](=O)[O-],35µM*,11µM*,10,?,?,13µM*
COc1ccccc1/C=N/NC(=Nc1ccc(C)cc1)c1nc2ccccc2s1,·,·,·,·,·,6%
CCN(Cc1ccccc1)C(c1ccc(C)cc1)c1nnnn1C(C)(C)C (configuration not stated),?,·,-25,-10%,-14%,2%
O=S(=O)(c1ccccc1)N1[C@@H]2CC[C@@H](C2)[C@H]1c1nc2c(OCC3CCOCC3)cccc2[nH]1,·,·,1,·,·,·
Cc1cccc(CN2CCN(C(=O)CCl)CC2)c1,35µM*,i,-34,?,-9%,?
SMILES,FMDV antiviral,Vaccinia mCherry,HCMV antiviral,LASV entry inh,Vaccinia Venus,Marburg entry inh
COc1cc(C=NN=c2sc3ccccc3n2C)ccc1OCCO,·,·,8,·,·,·
C/C(=N\NC(=O)c1ccccc1OCc1ccc(F)cc1)c1ccccn1,-22%,·,-102*,·,·,·
CC(=O)N1CCc2c(sc(NC(=O)C3CCCN3S(=O)(=O)c3cccs3)c2C(N)=O)C1 (configuration not stated),28µM*,i,-7,2%,-11%,13%
CC1CCc2c(sc(NC(=O)c3cc(-c4ccc(F)cc4)on3)c2C(N)=O)C1 (configuration not stated),2%,-3%,-6,-8%[46.1 µM],3%,1%[46.1 µM]
O=C(O)c1ccc(-n2ncc(Cl)c(Cl)c2=O)cc1,?,0%,·,·,-14%,·
Cc1cccc(CSc2nc3ccccc3c(=O)n2C)c1,?,·,-76*,·,·,·
COc1ccc(N2CCN(C(=O)CN3C(=O)COc4ccc(S(=O)(=O)N5CCC(C)CC5)cc43)CC2)cc1,1%,-1%,1,6%[46.1 µM],-3%,-13%[46.1 µM]
CCCN(CCC)CCCNC(=O)c1cc2c(-c3ccc(Cl)cc3)nn(C)c2s1,-23%,?,-89*,?,-22%,?
CC(=O)Nc1c([N+](=O)[O-])cc(C)c(Cl)c1[N+](=O)[O-],-13%,?,-77*,-17%[46.1 µM],-27%,?
Cc1nc2cc(C(F)(F)F)ccc2n1C1CCN(CC(=O)NC(C)(C)C)CC1,-17%,·,-82*,14%,·,?
Fc1ccc(Nc2nc(SCc3cccc(Cl)c3)nc3ccccc23)cc1,-26%,-17%,-95*,21%[46.1 µM],-21%,·
O=C(N/N=C/C=C/c1ccccc1[N+](=O)[O-])c1cccs1,21%,-2%,?,9%,-17%,?
CC(O)C1C=CC=CC(=O)OC2CC3OC4C5OC5(C)C(O)CC4(COC(=O)C(O)C(C)CCO1)C2(C)C31CO1 (configuration not stated),·,·,-98*,·,·,0.13µM*
COc1cccc(/C(O)=C2\C(=O)C(=O)N(c3ccccn3)C2c2ccccc2OC)c1 (configuration not stated),9%,-23%,15,5%,-10%,1%
Cc1ccc(OCC(=O)N/N=C\c2cn(C)c3ccccc23)c([N+](=O)[O-])c1,-14%,·,22,?,·,?
CC1(C)CC(=O)c2cc(C(=O)N3CCCC(C)(C)C3)c(=O)n(-c3ccccc3)c2C1,17%,·,-77*,0%,-12%,4%
CCC1CN(CC(=O)N(C)Cc2nc3ccccc3[nH]2)Cc2cc(OC)ccc2O1 (configuration not stated),15%,-10%,·,·,5%,·
Cc1ccc(C(=O)NC(=S)NCc2cccnc2)cc1C,8%,·,?,·,·,·
CNC(=O)Nc1ccc(C(=O)N/N=C\C23CC[C@@H](O)CC2(O)CC[C@@H]2[C@@H]3CCC3(C)C(C4=CC(=O)OC4)CCC23O)cc1 (some centres not stated),-15%,13µM*,-23,·,?,·
O=C(NCCN1CCN(c2ccc([N+](=O)[O-])cc2)CC1)NCc1ccccc1,-21%,·,-94*,·,·,·
CC(=O)Nc1ccc(-n2c(=O)c3ccccc3c3ccccc3c2=O)cc1,28µM*,-8%,95,?,-15%,-9%
Cc1ccc(NC(=O)C2CCC(CNS(=O)(=O)c3ccc4c(c3)CCCC(=O)N4)CC2)c(C)c1 (configuration not stated),-1%,-21%,-11,-12%[46.1 µM],-21%,·
O=C(Nc1scc(-c2ccc(Br)cc2)c1C(=O)O)c1ccccc1F,12%,-11%,-22,?,-22%,3.2µM*
